The record followed here is PubChem BioAssay.

A short description of test [1]: binders of probe aFSTL3 on microarray, primary screen, stem cell growth factor project, biochemical, small-molecule microarray, fluorescence 635/667 (AID 1064).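 Also: measures binding of the biotinylated anti-FSTL3 antibody to printed compounds.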 As to conditions: higher = more signal.
A short description of test [2]: binders from COS7 lysate, DM2A8 probe, primary screen, torsin A project, cell lysate, small-molecule microarray, fluorescence 635/667 (AID 1065). As to conditions: higher = more signal, COS7 lysate expressing mutant human TOR1A.
Test [3] in a line: binders of probe aFGF2 on microarray, primary screen, stem cell growth factor project, biochemical, small-molecule microarray, fluorescence 635/667 (AID 1067).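 Also: measures binding of biotinylated aFGF2 protein to printed compounds on slides; z-score merges feature fluorescence and signal-to-noise across triplicate slides.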 As to conditions: higher = more signal.
Test [4] in a line: binders of probe aFGF10 on microarray, primary screen, stem cell growth factor project, biochemical, small-molecule microarray, fluorescence 635/667 (AID 1071).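 Also: score merges 667 nm spot intensity and signal to noise from triplicate slides.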 As to conditions: higher = more signal.
In test [5] the target is Neurogenic locus notch homolog protein 2 (Homo sapiens) (UniProt Q04721). Kind of test: Notch2 binders on small-molecule microarrays, primary screen, biochemical, small-molecule microarray, 635 nm fluorescence, stem cell growth factors (AID 1073). As to conditions: Notch2 binding, higher = more signal.
Neurogenic locus notch homolog protein 2 (Homo sapiens), sequence (Q04721 whole entry, looked up, canonical isoform): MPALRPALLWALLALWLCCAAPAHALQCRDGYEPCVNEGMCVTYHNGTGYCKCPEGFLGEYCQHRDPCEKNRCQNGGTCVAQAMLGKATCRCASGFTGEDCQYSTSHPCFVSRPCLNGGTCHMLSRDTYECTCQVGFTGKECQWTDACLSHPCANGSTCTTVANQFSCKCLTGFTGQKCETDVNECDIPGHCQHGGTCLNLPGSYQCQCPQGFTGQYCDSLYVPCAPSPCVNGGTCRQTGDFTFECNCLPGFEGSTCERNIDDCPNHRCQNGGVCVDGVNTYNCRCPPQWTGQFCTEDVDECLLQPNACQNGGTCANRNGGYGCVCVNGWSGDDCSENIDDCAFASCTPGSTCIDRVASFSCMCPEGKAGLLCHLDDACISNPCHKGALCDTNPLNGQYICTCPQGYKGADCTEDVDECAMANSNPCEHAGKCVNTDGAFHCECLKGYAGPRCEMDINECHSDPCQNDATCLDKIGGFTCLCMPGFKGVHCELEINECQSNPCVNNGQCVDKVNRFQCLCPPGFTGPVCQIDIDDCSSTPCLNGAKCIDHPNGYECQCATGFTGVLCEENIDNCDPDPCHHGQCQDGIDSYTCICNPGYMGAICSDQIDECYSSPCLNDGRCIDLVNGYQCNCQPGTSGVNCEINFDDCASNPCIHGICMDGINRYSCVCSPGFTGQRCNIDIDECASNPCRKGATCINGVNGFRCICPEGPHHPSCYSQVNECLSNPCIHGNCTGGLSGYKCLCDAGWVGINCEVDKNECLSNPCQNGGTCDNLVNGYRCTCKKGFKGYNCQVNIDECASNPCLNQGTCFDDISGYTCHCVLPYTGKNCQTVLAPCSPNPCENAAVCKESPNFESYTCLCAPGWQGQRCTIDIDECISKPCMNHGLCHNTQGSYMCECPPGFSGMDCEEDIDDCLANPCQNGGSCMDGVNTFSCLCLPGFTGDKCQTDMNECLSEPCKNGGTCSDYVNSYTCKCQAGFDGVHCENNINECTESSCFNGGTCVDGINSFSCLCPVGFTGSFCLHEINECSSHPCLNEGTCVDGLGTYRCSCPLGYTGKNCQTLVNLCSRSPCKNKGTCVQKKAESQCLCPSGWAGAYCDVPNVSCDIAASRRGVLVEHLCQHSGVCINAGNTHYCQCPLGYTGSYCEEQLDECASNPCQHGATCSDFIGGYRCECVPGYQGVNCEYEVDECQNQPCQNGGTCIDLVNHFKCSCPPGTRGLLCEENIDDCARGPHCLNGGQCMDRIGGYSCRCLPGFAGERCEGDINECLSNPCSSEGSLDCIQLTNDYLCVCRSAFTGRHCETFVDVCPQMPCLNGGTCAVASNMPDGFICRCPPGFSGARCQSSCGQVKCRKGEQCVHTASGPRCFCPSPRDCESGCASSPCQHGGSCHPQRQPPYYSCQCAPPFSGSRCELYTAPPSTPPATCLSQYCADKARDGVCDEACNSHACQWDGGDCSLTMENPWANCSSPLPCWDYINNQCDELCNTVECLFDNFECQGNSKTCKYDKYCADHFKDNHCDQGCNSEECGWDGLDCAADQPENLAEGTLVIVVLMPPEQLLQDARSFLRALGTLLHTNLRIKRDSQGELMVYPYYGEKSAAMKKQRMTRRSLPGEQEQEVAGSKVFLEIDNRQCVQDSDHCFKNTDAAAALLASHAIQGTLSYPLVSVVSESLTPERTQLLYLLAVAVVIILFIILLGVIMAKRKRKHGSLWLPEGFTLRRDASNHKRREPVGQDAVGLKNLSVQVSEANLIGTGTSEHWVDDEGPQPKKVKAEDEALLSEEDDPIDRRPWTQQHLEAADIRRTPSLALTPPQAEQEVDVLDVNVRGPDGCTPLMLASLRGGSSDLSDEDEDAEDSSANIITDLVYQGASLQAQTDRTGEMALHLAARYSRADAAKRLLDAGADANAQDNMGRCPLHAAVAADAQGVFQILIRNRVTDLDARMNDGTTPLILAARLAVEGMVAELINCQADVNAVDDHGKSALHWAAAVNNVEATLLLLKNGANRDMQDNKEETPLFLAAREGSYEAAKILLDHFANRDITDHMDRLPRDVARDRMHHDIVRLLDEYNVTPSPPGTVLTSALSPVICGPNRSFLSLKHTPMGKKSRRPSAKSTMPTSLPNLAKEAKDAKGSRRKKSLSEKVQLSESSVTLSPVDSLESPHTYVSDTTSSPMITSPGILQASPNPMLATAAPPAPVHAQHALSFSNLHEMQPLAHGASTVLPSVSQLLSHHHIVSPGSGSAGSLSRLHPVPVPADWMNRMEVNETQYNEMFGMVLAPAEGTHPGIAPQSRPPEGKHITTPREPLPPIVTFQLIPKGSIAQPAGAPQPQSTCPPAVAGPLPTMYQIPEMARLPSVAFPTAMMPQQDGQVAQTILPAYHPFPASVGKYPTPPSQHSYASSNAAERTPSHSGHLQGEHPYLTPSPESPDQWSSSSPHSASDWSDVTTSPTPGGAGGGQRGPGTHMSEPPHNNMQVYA
Test [6] concerns the target Pro-neuregulin-1, membrane-bound isoform (Homo sapiens) (UniProt Q02297). As to the kind of experiment: NRG1 binders on small-molecule microarrays, primary screen, psychiatric disease protein project, biochemical, small-molecule microarray, fluorescence 635/667 (AID 1075).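 Also: score combines 667 nm spot fluorescence with signal to noise.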 As to conditions: NRG1 binding, 635 nm fluorescence, higher = more signal.
Test [7] relates to Neuregulin-1 EGF-like domain. As to the kind of experiment: binders of neuregulin-1 EGF-like domain, primary screen, biochemical, small-molecule microarray, 635 nm fluorescence (AID 1081).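 Also: binding of the protein to compounds printed on small-molecule microarray slides.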 As to conditions: small-molecule microarray binding, higher = more signal.
A short description of test [8]: FRG1 promoter luciferase signal modulators, primary screen, FRG1 inhibition for FSHD, cell-based, C2C12 myotubes, firefly/Renilla luciferase, luminescence (AID 1084). As to conditions: higher = more signal, called active from +8 up or from −8 down.
Test [9] is described as follows: binders of probe aFST on microarray, primary screen, stem cell growth factor project, biochemical, small-molecule microarray, fluorescence 635/667 (AID 1086).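 Also: score merges 667 nm fluorescence with signal-to-noise of each printed compound spot.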 As to conditions: higher = more signal.
Test [10] can be described thus: binders of probe aHhip on microarray, primary screen, stem cell growth factor project, biochemical, small-molecule microarray, fluorescence 635/667 (AID 1087).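 Also: score merges spot fluorescence at 667nm with spot signal to noise ratio.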 As to conditions: higher = more signal.
Test [11] deals with PRMT1 (protein arginine N-methyltransferase 1). As to the kind of experiment: PRMT1 binders on small-molecule microarrays, primary screen, biochemical, small-molecule microarray, 635 nm fluorescence (AID 1088).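 Also: binding of Prmt1 protein to compounds spotted on small-molecule microarray slides.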 As to conditions: small-molecule microarray binding, higher = more signal.
Test [12] can be described thus: yeast growth modulation, basal conditions, primary screen, YJM789 clinical isolate, OD600, 24 h (AID 1089).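 Also: growth of clinical yeast isolate S. cerevisiae YJM 789 seeded 1000 cells per well; test concentration not given here.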 As to conditions: S. cerevisiae YJM789 growth, higher = more signal, called active from +8 up or from −8 down.
A short description of test [13]: fission yeast growth modulation, primary screen, strain 972, OD600, 24 h, no modulator (AID 1090).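 Also: basal condition with compound alone and no growth modifier present; test concentration not given here.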 As to conditions: S. pombe 972 growth, higher = more signal, called active from +8 up or from −8 down.
A short description of test [14]: S. cerevisiae growth modulation with rapamycin, primary screen, strain BY4716, OD600, 96 h (AID 1091). Also: test concentration not given here. As to conditions: higher = more signal, called active from +8 up or from −8 down.
Test [15] deals with Torsin-1A-interacting protein 2 (Homo sapiens) (UniProt Q8NFQ8). Kind of test: LULL1 binders on small-molecule microarray, primary screen, cell lysate, human LULL1 lysate, 635/667 nm fluorescence (AID 1092).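 Also: probe is lysate of COS7 cells overexpressing human LULL1; score merges per-feature 667 nm fluorescence with signal-to-noise.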 As to conditions: hLULL1 lysate binding, 635 nm fluorescence, higher = more signal.
Torsin-1A-interacting protein 2 (Homo sapiens), sequence (Q8NFQ8 whole entry, looked up): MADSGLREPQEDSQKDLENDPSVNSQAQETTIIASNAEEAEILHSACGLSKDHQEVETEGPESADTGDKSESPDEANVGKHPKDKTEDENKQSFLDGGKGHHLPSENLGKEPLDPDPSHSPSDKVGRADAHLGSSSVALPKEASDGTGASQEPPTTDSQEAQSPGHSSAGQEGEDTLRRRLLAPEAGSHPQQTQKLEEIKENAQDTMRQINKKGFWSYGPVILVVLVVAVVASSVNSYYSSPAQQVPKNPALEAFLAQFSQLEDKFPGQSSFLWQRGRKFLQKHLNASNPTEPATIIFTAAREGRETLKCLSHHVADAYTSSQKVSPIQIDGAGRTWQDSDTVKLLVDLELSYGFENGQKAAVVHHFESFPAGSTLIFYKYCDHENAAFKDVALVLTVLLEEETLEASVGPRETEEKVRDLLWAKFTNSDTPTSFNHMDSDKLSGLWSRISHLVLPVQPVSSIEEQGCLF
The nature of test [16]: E. coli growth modulation, two-sided OD650, primary screen, E. coli filamentation project, strain DRC41, 24 h (AID 1093).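 Also: MC1000 strain lacking acrAB efflux and sulA so SOS filamentation is blocked; test concentration not given here.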 As to conditions: OD650, 24 h, higher = more signal, called active from +8 up or from −8 down.
The nature of test [17]: small-molecule microarray binders of probe aLefty2, primary screen, biochemical, biotinylated probe, 635/667 nm fluorescence (AID 1094).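 Also: score merges spot fluorescence near 667 nm with spot signal-to-noise ratio.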 As to conditions: higher = more signal.
In test [18] the test system is Noggin (protein binding on small-molecule microarray). As to the kind of experiment: Noggin binders on small-molecule microarray, primary screen, biochemical, 635/667 nm fluorescence (AID 1095).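 Also: score merges 667 nm feature fluorescence with signal to noise over triplicate slides.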 As to conditions: 635 nm fluorescence, higher = more signal.
The target of test [19] is Neurogenic locus notch homolog protein 3 (Homo sapiens) (UniProt Q9UM47). As to the kind of experiment: NOTCH3 binders on small-molecule microarray, primary screen, biochemical, 635/667 nm fluorescence (AID 1096). As to conditions: NOTCH3 binding, 635 nm fluorescence, higher = more signal.
The nature of test [20]: small-molecule microarray binders of probe aEGFR, primary screen, biochemical, biotinylated probe, 635/667 nm fluorescence (AID 1097).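 Also: probe is a biotinylated anti-EGFR antibody binding compounds printed on slides; score combines fluorescence near 667 nm and signal to noise of each spot.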 As to conditions: higher = more signal.

Activity calls are given as the source filed them.

Pro-neuregulin-1, membrane-bound isoform (Homo sapiens), sequence (Q02297 whole entry, looked up, the tested form may be a part, canonical isoform): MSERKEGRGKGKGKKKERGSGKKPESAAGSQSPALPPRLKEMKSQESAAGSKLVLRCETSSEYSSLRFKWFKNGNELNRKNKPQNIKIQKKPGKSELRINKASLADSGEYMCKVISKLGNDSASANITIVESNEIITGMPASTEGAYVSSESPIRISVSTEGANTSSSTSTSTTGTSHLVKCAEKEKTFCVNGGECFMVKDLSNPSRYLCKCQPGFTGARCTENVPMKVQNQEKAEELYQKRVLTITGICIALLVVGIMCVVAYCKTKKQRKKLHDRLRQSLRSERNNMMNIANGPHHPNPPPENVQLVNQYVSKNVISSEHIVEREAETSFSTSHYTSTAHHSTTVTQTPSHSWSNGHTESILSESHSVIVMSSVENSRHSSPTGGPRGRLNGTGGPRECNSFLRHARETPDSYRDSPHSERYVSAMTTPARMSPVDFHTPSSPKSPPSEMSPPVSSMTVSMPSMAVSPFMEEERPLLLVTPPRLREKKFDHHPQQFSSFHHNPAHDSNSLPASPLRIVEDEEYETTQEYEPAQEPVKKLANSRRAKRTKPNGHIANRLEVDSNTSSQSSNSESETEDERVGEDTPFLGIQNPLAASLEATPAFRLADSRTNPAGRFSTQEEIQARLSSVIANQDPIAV

As to `C=CCOC(=O)[C@@H]1[C@H]2C(=O)O[C@H](c3ccccc3)[C@H](c3ccccc3)N2[C@H](c2ccc(OCCOC(=O)[C@@H]3C[C@@H]4C(=O)N[C@@H](CCCC[N+](C)(C)C)C(=O)N4[C@@H]3c3ccc(O)cc3)cc2)[C@@]12C(=O)Nc1ccc(I)cc12`, the composite z-score is -0.106 in [1]; 0.956 in test [2]; -0.0005 in test [3]; 0.884 in test [4]; 0.617 in test [5]; 1.2 in test [6]. Also, the composite z-score in test [7] is 1.38; in test [9], -0.0446; in [10], -0.16; in [11], 1.53; in [15] it was 2.21; in test [17], -0.103. For the same compound, the composite z-score in test [18] was 0.989; in test [19], 1.07; in test [20], -0.0006. Moreover, the z-score in [8] was 3.51 (inactive); in test [12], 0.954 (inactive); in test [13], -1.48 (inactive); in test [14] it was 1.02 (inactive); in test [16], -0.0235 (inactive).

As to `CCCNC(=O)[C@@]1(Sc2ccc(C)cc2)CC(=O)N(C2Cc3ccccc3C2)[C@@H]1c1ccc(CO)cc1I`, the composite z-score in test [1] is 0.427; in [2], 0.31; in test [3], -0.103; in test [4], 0.0119; in test [5] it was -0.445; in [6] it was 0.917. The composite z-score in test [7] is 1.01; in test [9] it was -0.227; in test [10] it was 0.0505; in [11], 0.918; in test [15], 1.28; in test [17] it was -0.0321. The figures for the composite z-score in [18], in [19] and in test [20] were -0.287, -0.0184 and -0.126, respectively. Besides, the z-score in [8] was -0.653 (inactive); in [12], -0.452 (inactive); in test [13] it was -1.32 (inactive); in test [14], 1.21 (inactive); in test [16] it was 0.761 (inactive).

Consider `C=CCOC(=O)[C@@]1(Cc2ccccc2)C[C@H]2CO[C@H](c3ccc(OC)cc3)N2C1=O`, for which the composite z-score is -0.442 in [1]; 0.366 in test [2]; -0.12 in [3]; 0.252 in [4]; 0.0925 in test [5]; -0.294 in [6]. Besides, the composite z-score in test [7] was 0.209; in test [9] it was -0.135; in [10], 0.0373; in [11], 0.262; in [15], 0.317; in [17], -0.126. Besides, the composite z-score was 0.224 in test [18], 0.408 in test [19] and -0.15 in test [20]. In addition, the z-score was -1.33 (inactive) in [8]; -2.65 (inactive) in test [12]; -3.58 (inactive) in [13]; 0.0326 (inactive) in [14]; 0.1 (inactive) in test [16].

For the compound `COc1cc2c(cc1O)C(C1CC1)N(C)CC2` (stereo not given), the composite z-score is 0.646 in test [1]; -0.616 in [2]; -0.104 in test [3]; -0.874 in test [4]; -0.531 in [5]; 0.63 in test [6]. Moreover, the composite z-score in test [7] is -0.197; in test [9] it was -0.406; in test [10] it was -0.0994; in test [11] it was 0.153; in test [15], 0.0629; in [17], 0.0112. The composite z-score is 0.0427 in test [18], -0.944 in [19] and -0.171 in [20]. The z-score is 0.0877 (inactive) in [8]; 0.814 (inactive) in test [12]; 0.74 (inactive) in test [13]; -0.531 (inactive) in test [14]; -0.965 (inactive) in [16].

As to `Cc1ccc(F)cc1S(=O)(=O)N[C@@H]1CCN(Cc2ccc(Br)cc2)C1`, the composite z-score in test [1] is -0.414; in [2], 0.673; in test [3], -0.23; in [4], -0.207; in test [5], 0.414; in test [6] it was -0.107. Also, the composite z-score in test [7] is 0.035; in test [9] it was 0.258; in test [10], -0.0994; in test [11], -0.268; in [15], -1.04; in [17], -0.161. Also, the composite z-score was 1.21 in test [18], 0.895 in test [19] and -0.0455 in test [20]. Moreover, the z-score was -2.08 (inactive) in [8]; -1.47 (inactive) in test [12]; -17.4 (active) in [13]; -1.73 (inactive) in [14]; -1.12 (inactive) in test [16].
